{"source": "the supplement of paper PMC12645437", "about": "“Orthogonal IMiD-Degron Pairs Induce Selective Protein Degradation in Cells” (ACS Chemical Biology, 2025)", "target": "T1, CRBN, Q96SW2", "T1 chain": "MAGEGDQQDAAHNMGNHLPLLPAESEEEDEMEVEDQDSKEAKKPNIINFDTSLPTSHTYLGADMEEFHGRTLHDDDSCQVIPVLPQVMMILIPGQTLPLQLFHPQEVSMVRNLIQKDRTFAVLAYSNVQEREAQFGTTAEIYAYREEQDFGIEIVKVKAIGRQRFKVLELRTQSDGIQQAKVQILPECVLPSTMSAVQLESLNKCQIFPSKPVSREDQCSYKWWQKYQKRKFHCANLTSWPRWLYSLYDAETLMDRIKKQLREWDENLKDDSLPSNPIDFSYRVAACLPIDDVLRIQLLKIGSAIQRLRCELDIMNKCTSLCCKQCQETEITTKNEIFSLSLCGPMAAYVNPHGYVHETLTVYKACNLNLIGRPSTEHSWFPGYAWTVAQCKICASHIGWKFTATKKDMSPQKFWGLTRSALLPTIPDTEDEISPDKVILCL", "assay": "log2 fold change of degron read counts, EGFP-low vs EGFP+ sorted cells (limma voom), compound-induced degradation; higher = more compound-induced degradation of the degron-EGFP fusion; degrons are variants of IKZF1/3 zinc finger 2; compound dose not given here", "conditions": "Jurkat, 18 h", "key": {"[1]": {"conditions": "compound: compound 19 (5-tert-butyl-thalidomide)"}, "[2]": {"conditions": "compound: compound 22 (5-morpholino-thalidomide)"}, "[3]": {"conditions": "compound: compound 33 (diphenyl IMiD analogue)"}}, "note": "In all, about 8,300 sequences were measured (“log2 fold change of degron read counts, EGFP-low vs EGFP+ sorted cells (limma voom), compound-induced degradation”: median about -1.1, highest 2% from about 3.2 on). The full list was thinned out, with the highest values kept by preference.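 Further: pooled lentiviral library of zinc finger degron-EGFP fusions in mCherry-positive Jurkat cells, FACS-sorted after compound exposure, with degron abundance counted by next-generation sequencing.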", "data": [{"sequence": "FICEICGAVFTQKGNLLRHIKL", "note": "[46F_47I_49E_50I_52G_53A_54V_55F_67L_, Q9UKT9]", "values": [{"measurement": "log2 fold change of degron read counts", "setting": "[1]", "result": -0.571}, {"measurement": "log2 fold change of degron read counts", "setting": "[2]", "result": 1.25}, {"measurement": "log2 fold change of degron read counts", "setting": "[3]", "result": 2.53}, {"measurement": "log2 fold change of degron read counts", "setting": "compound: thalidomide", "result": 2.12}]}, {"sequence": "FECEQCGAIFTQKGNLLRHIKL", "note": "[46F_47E_49E_50Q_52G_53A_54I_55F_67L_, Q9UKT9]", "values": [{"measurement": "log2 fold change of degron read counts", "setting": "[1]", "result": -2.86}, {"measurement": "log2 fold change of degron read counts", "setting": "[2]", "result": -2.97}, {"measurement": "log2 fold change of degron read counts", "setting": "[3]", "result": -1.26}, {"measurement": "log2 fold change of degron read counts", "setting": "compound: thalidomide", "result": -0.499}]}, {"sequence": "LACEICGFECTQKGNLLRHIKL", "note": "[46L_47A_49E_50I_52G_53F_54E_55C_67L_, Q9UKT9]", "values": [{"measurement": "log2 fold change of degron read counts", "setting": "[1]", "result": 0.602}, {"measurement": "log2 fold change of degron read counts", "setting": "[2]", "result": -0.739}, {"measurement": "log2 fold change of degron read counts", "setting": "[3]", "result": -1.36}, {"measurement": "log2 fold change of degron read counts", "setting": "compound: thalidomide", "result": -0.804}]}, {"sequence": "FICEICGRMFTQKGNLLRHIKL", "note": "[46F_47I_49E_50I_52G_53R_54M_55F_67L_, Q9UKT9]", "values": [{"measurement": "log2 fold change of degron read counts", "setting": "[1]", "result": -2.48}, {"measurement": "log2 fold change of degron read counts", "setting": "[2]", "result": -1.85}, {"measurement": "log2 fold change of degron read counts", "setting": "[3]", "result": -0.238}, {"measurement": "log2 fold change of degron read counts", "setting": "compound: thalidomide", "result": -0.738}]}, {"sequence": "FVCPICGATFTQKGNLLRHIKL", "note": "[46F_47V_49P_50I_52G_53A_54T_55F_67L_, Q9UKT9]", "values": [{"measurement": "log2 fold change of degron read counts", "setting": "[1]", "result": -0.613}, {"measurement": "log2 fold change of degron read counts", "setting": "[2]", "result": 1.74}, {"measurement": "log2 fold change of degron read counts", "setting": "[3]", "result": 1.8}, {"measurement": "log2 fold change of degron read counts", "setting": "compound: thalidomide", "result": 2.23}]}, {"sequence": "FMCPICGATFTQKGNLLRHIKL", "note": "[46F_47M_49P_50I_52G_53A_54T_55F_67L_, Q9UKT9]", "values": [{"measurement": "log2 fold change of degron read counts", "setting": "[1]", "result": -1.31}, {"measurement": "log2 fold change of degron read counts", "setting": "[2]", "result": 0.0387}, {"measurement": "log2 fold change of degron read counts", "setting": "[3]", "result": 2.08}, {"measurement": "log2 fold change of degron read counts", "setting": "compound: thalidomide", "result": 1.34}]}, {"sequence": "FKCPICGATFTQKGNLLRHIKL", "note": "[46F_47K_49P_50I_52G_53A_54T_55F_67L_, Q9UKT9]", "values": [{"measurement": "log2 fold change of degron read counts", "setting": "[1]", "result": -1.47}, {"measurement": "log2 fold change of degron read counts", "setting": "[2]", "result": -2.7}, {"measurement": "log2 fold change of degron read counts", "setting": "[3]", "result": -2.3}, {"measurement": "log2 fold change of degron read counts", "setting": "compound: thalidomide", "result": -1.17}]}, {"sequence": "FFCPICGATFTQKGNLLRHIKL", "note": "[46F_47F_49P_50I_52G_53A_54T_55F_67L_, Q9UKT9]", "values": [{"measurement": "log2 fold change of degron read counts", "setting": "[1]", "result": 2.81}, {"measurement": "log2 fold change of degron read counts", "setting": "[2]", "result": 3.61}, {"measurement": "log2 fold change of degron read counts", "setting": "[3]", "result": 1.65}, {"measurement": "log2 fold change of degron read counts", "setting": "compound: thalidomide", "result": 1.35}]}, {"sequence": "FRCPICGATFTQKGNLLRHIKL", "note": "[46F_47R_49P_50I_52G_53A_54T_55F_67L_, Q9UKT9]", "values": [{"measurement": "log2 fold change of degron read counts", "setting": "[1]", "result": -0.752}, {"measurement": "log2 fold change of degron read counts", "setting": "[2]", "result": -0.483}, {"measurement": "log2 fold change of degron read counts", "setting": "[3]", "result": 1.07}, {"measurement": "log2 fold change of degron read counts", "setting": "compound: thalidomide", "result": 1.12}]}, {"sequence": "FNCPICGATFTQKGNLLRHIKL", "note": "[46F_47N_49P_50I_52G_53A_54T_55F_67L_, Q9UKT9]", "values": [{"measurement": "log2 fold change of degron read counts", "setting": "[1]", "result": 1.88}, {"measurement": "log2 fold change of degron read counts", "setting": "[2]", "result": 0.692}, {"measurement": "log2 fold change of degron read counts", "setting": "[3]", "result": 1.59}, {"measurement": "log2 fold change of degron read counts", "setting": "compound: thalidomide", "result": 0.652}]}, {"sequence": "FICPICGATFTQKGNLLRHIKL", "note": "[46F_47I_49P_50I_52G_53A_54T_55F_67L_, Q9UKT9]", "values": [{"measurement": "log2 fold change of degron read counts", "setting": "[1]", "result": -1.06}, {"measurement": "log2 fold change of degron read counts", "setting": "[2]", "result": 1.53}, {"measurement": "log2 fold change of degron read counts", "setting": "[3]", "result": 1.48}, {"measurement": "log2 fold change of degron read counts", "setting": "compound: thalidomide", "result": 1.86}]}, {"sequence": "FSCPICGATFTQKGNLLRHIKL", "note": "[46F_47S_49P_50I_52G_53A_54T_55F_67L_, Q9UKT9]", "values": [{"measurement": "log2 fold change of degron read counts", "setting": "[1]", "result": 2.78}, {"measurement": "log2 fold change of degron read counts", "setting": "[2]", "result": 2.14}, {"measurement": "log2 fold change of degron read counts", "setting": "[3]", "result": 2.34}, {"measurement": "log2 fold change of degron read counts", "setting": "compound: thalidomide", "result": 1.5}]}, {"sequence": "FACPICGATFTQKGNLLRHIKL", "note": "[46F_47A_49P_50I_52G_53A_54T_55F_67L_, Q9UKT9]", "values": [{"measurement": "log2 fold change of degron read counts", "setting": "[1]", "result": 3.39}, {"measurement": "log2 fold change of degron read counts", "setting": "[2]", "result": 1.82}, {"measurement": "log2 fold change of degron read counts", "setting": "[3]", "result": 1.17}, {"measurement": "log2 fold change of degron read counts", "setting": "compound: thalidomide", "result": 0.639}]}, {"sequence": "FGCPICGATFTQKGNLLRHIKL", "note": "[46F_47G_49P_50I_52G_53A_54T_55F_67L_, Q9UKT9]", "values": [{"measurement": "log2 fold change of degron read counts", "setting": "[1]", "result": 3.46}, {"measurement": "log2 fold change of degron read counts", "setting": "[2]", "result": 2.4}, {"measurement": "log2 fold change of degron read counts", "setting": "[3]", "result": 2.17}, {"measurement": "log2 fold change of degron read counts", "setting": "compound: thalidomide", "result": 1.08}]}, {"sequence": "FCCPICGATFTQKGNLLRHIKL", "note": "[46F_47C_49P_50I_52G_53A_54T_55F_67L_, Q9UKT9]", "values": [{"measurement": "log2 fold change of degron read counts", "setting": "[1]", "result": 1.51}, {"measurement": "log2 fold change of degron read counts", "setting": "[2]", "result": 1.82}, {"measurement": "log2 fold change of degron read counts", "setting": "[3]", "result": 2.36}, {"measurement": "log2 fold change of degron read counts", "setting": "compound: thalidomide", "result": 2.09}]}, {"sequence": "FQCPICGATFTQKGNLLRHIKL", "note": "[46F_47Q_49P_50I_52G_53A_54T_55F_67L_, Q9UKT9]", "values": [{"measurement": "log2 fold change of degron read counts", "setting": "[1]", "result": 0.717}, {"measurement": "log2 fold change of degron read counts", "setting": "[2]", "result": 2.74}, {"measurement": "log2 fold change of degron read counts", "setting": "[3]", "result": 2.33}, {"measurement": "log2 fold change of degron read counts", "setting": "compound: thalidomide", "result": 3.56}]}]}
